Test results from PubChem BioAssay (NCATS).
Records with an inconclusive call do not appear. Active and inactive are the calls of the source. Calls follow the shape of the dose curve; as a rule, active = well fitted cell-killing curve with a large enough effect; inconclusive = small, poorly fitted or top-dose-only effect, or effect the other way; inactive = no such curve, though single readings can be large or run the other way.

Experiment: Quantitative High-Throughput drug screen in 47 multiple myeloma cell lines against the NCATS MIPE library collection: MMM1_PLB cell viability assay (AID 1918976); also: nearly all actives have a fitted effect of over 35% in size
Details: MMM1 myeloma cells viability, CellTiter-Glo, 48 h; series mostly up to 45.8 µM; viability (% of control): at the top concentration
Description: PI: Beverly A. Mock Ph.D.
Laboratory of Cancer Biology and Genetics,
Center for Cancer Research, National Cancer Institute,
National Institute of Health, Bethesda, Maryland
Drug resistance and disease progression are common in multiple myeloma (MM) patients, underscoring the need for new therapeutic combinations. […] We hypothesized that effective combinations would reduce MYC expression and enhance p16 activity. […] These preclinical data identify potentially useful drug combinations for evaluation in drug-resistant MM and reveal potential mechanisms of combined drug sensitivity.
Described herein is the primary MIPE qHTS used to cherrypick compounds. Validated compounds were then further tested for potential synergistic activiy.
[1] Peat TJ, Gaikwad SM, Dubois W, Gyabaah-Kessie N, Zhang S, Gorjifard S, Phyo Z, Andres M, Hughitt VK, Simpson RM, Miller MA, Girvin AT, Taylor A, Williams D, D'Antonio N, Zhang Y, Rajagopalan A, Flietner E, Wilson K, Zhang X, Shinn P, Klumpp-Thomas C, McKnight C, Itkin Z, Chen L, Kazandijian D, Zhang J, Michalowski AM, Simmons JK, Keats J, Thomas CJ, Mock BA. Drug combinations identified by high-throughput screening promote cell cycle transition and upregulate Smad pathways in myeloma. Cancer Lett. 2023 Aug 1;568:216284. doi: 10.1016/j.canlet.2023.216284. Epub 2023 Jun 24. PMID: 37356470; PMCID: PMC10408729.
SEQUENCE No. (e.g., 1, 2, 3, etc.); […] (e.g., Cells, Incubation, Reagent, etc.); VALUE and DESCRIPTION.
1; Cells; 5 uL; white, solid bottom 1536-well Greiner assay plate.
2; Compounds; 23 nL; Kalypsis pin tool (Wako USA) equipped with a 1536-well pin head to transfer to the assay plates.
3; Incubation; 48 hours; 37C incubation.
4; Reagent;5uL; CellTiter Glo (Promega).
5; Detector; 425V; Luminescence; Viewlux PerkinElmer.
NOTES (numbers refer to Sequence numbers above)
1. The cell-based screening methods employed in this study were like those previously published. Briefly, the corresponding myeloma cell lines were screened in 1,536-well plates with 500 cells, 5-uL per well for inhibition of cell viability (assessed by measuring ATP levels with CellTiterGlo).
2. NCATS MIPE 4.0 library of approved and investigational drugs were added using the Kalypsis pin tool. Wells treated with DMSO only for 100% viability and media only for 0% viability were used as controls.
3. The assay plates were covered and incubated for 48 hours in a 37C, 5% CO2 incubator with controlled humidity.
4. After 48 hours, CellTilter-GloTM luminescent substrate mix (Promega) reagent was added to the assay plate and plates we incubated for 5 min at room temperature.
5. Signal was measured as median relative luminescence units on a ViewLux (PerkinElmer) multiplate reader.
[1] Heske CM, Davis MI, Baumgart JT, Wilson K, Gormally MV, Chen L, Zhang X, Ceribelli M, Duveau DY, Guha R, Ferrer M, Arnaldez FI, Ji J, Tran HL, Zhang Y, Mendoza A, Helman LJ, Thomas CJ. Matrix Screen Identifies Synergistic Combination of PARP Inhibitors and Nicotinamide Phosphoribosyltransferase (NAMPT) Inhibitors in Ewing Sarcoma. Clin Cancer Res. 2017 Dec 1;23(23):7301-7311. doi: 10.1158/1078-0432.CCR-17-1121. Epub 2017 Sep 12. PMID: 28899971; PMCID: PMC6636827.
Potency is read from the fitted curve at half-maximal effect.

| Structure (SMILES) | Potency | viability (% of control) |
| --- | --- | --- |
| COc1ccc(-c2ccc3c(N4CCOCC4)nc(N4C[C@@H](C)O[C@@H](C)C4)nc3n2)cc1CO | 0.105 µM (active) |  |
| CO[C@@H]1[C@H](N(C)C(=O)c2ccccc2)C[C@H]2O[C@]1(C)n1c3ccccc3c3c4c(c5c6ccccc6n2c5c31)C(=O)NC4 | 2.64 µM (active) |  |
| O=C(O)COCCN1CCN(C(c2ccccc2)c2ccc(Cl)cc2)CC1 (stereo not given) | 14.8 µM (active) |  |
| Cc1csc(NC(=O)c2sc3nc4c(c(C(F)(F)F)c3c2N)CCC4)n1 |  | 101% (inactive) |
| CCCS(=O)(=O)Nc1ccc(F)c(C(=O)c2c[nH]c3ncc(-c4ccc(Cl)cc4)cc23)c1F | 26.4 µM (active) |  |
| COc1ccc(COc2cc3oc(=O)c4cc(C(C)O)ccc4c3cc2OC)cc1 (stereo not given) | 18.7 µM (active) |  |
| COc1ccc(C2=N[C@H](c3ccc(Cl)cc3)[C@H](c3ccc(Cl)cc3)N2C(=O)N2CCNC(=O)C2)c(OC(C)C)c1 | 4.69 µM (active) |  |
| CCC(=O)N[C@H]1CC[C@H](C(=O)N(C)c2ccc(-c3nc4ccccc4o3)cc2)C1 | 14.8 µM (active) |  |
| C#Cc1cccc(Nc2ncnc3cc(OCCOC)c(OCCOC)cc23)c1 | 0.59 µM (active) |  |
| COc1ccc(-c2c(-c3ccc(O)cc3O)n[nH]c2C)cc1 | 42.9 µM (active) |  |
| CCc1cncnc1N1CCN(Cc2nc3ccc(C(F)(F)F)cc3[nH]2)CC1 | 16.6 µM (active) |  |
| Cc1ccc(-n2nc(C(C)(C)C)cc2NC(=O)Nc2ccc(OCCN3CCOCC3)c3ccccc23)cc1 | 20.9 µM (active) |  |
| O=C(Nc1ccc(F)c(C(F)(F)F)c1)Nc1nnc(-c2ccncc2)s1 | 5.26 µM (active) |  |
| NC(=O)C1CCCc2c1[nH]c1ccc(Cl)cc21 (stereo not given) | 3.32 µM (active) |  |
| Cc1cc([C@@H](C)Nc2ccccc2C(=O)O)c2nc(N3CCOCC3)cc(=O)n2c1 | 19.1 µM (active) |  |
| Nc1ncnc2nc(-c3ccc(N4CCOCC4)nc3)cc(-c3cccc(Br)c3)c12 | 11.8 µM (active) |  |
| COc1cc(Oc2ccnc3cc(OC)c(OC)cc23)ccc1NC(=O)NC(C)c1nccs1 (stereo not given) | 16.6 µM (active) |  |
| Cc1ccccc1C(C(=O)NC1CCCC1)N(C(=O)Cn1cnc2ccccc21)c1cccc(F)c1 (stereo not given) | 16.6 µM (active) |  |
| COc1cc2nccc(Oc3ccc(NC(=O)NC4CC4)c(Cl)c3)c2cc1C(N)=O | 2.35 µM (active) |  |
| Cc1ccc(NC(=O)c2cccc(C(C)(C)C#N)c2)cc1Nc1ccc2ncn(C)c(=O)c2c1 | 16.6 µM (active) |  |

| Structure (SMILES) | Potency | viability (% of control) |
| --- | --- | --- |
| CN(C)C(=O)c1ccc(S(=O)(=O)c2ccc(NC(=O)[C@@](C)(O)C(F)(F)F)c(Cl)c2)cc1 | 8.33 µM (active) |  |
| N#Cc1ccc(C(c2ccc(C#N)cc2)n2cncn2)cc1 | 11.8 µM (active) |  |
| Cn1cc(-c2ccc3nnc(C(F)(F)c4ccc5ncccc5c4)n3n2)cn1 | 5.9 µM (active) |  |
| Clc1ccc(Nc2nnc(Cc3ccncc3)c3ccccc23)cc1 | 18.7 µM (active) |  |
| N#CC[C@H](C1CCCC1)n1cc(-c2ncnc3[nH]ccc23)cn1 | 16.6 µM (active) |  |
| CC(C)(C)OC(=O)CN(Cc1ccc(Cl)cc1)Cc1ccc([N+](=O)[O-])s1 | 20.9 µM (active) |  |
| c1ccc(-c2nn3c(c2-c2ccnc4cc(OCCN5CCOCC5)ccc24)CCC3)nc1 | 26.4 µM (active) |  |
| Cc1cc2c(C(C)C)c(O)c(O)c(C=O)c2c(O)c1-c1c(C)cc2c(C(C)C)c(O)c(O)c(C=O)c2c1O | 18.7 µM (active) |  |
| CCCc1nn(C)c2c(=O)[nH]c(-c3cc(S(=O)(=O)N4CCN(C)CC4)ccc3OCC)nc12 | 23.5 µM (active) |  |
| CC1(C)SCCN(S(=O)(=O)c2ccc(OCC#CCO)cc2)[C@@H]1C(=O)NO | 1.87 µM (active) |  |
| Cc1c(CN2CCN(C(=O)C(C)C)CC2)sc2c(N3CCOCC3)nc(-c3cnc(N)nc3)nc12 | 0.0526 µM (active) |  |
| CC1(C)Cc2c(-c3ccccc3)c(-c3ccc(Cl)cc3)c(CC(=O)O)n2C1 | 20.9 µM (active) |  |
| CS(=O)(=O)c1cccc(CNc2nc(Nc3ccc4c(c3)CCC(=O)N4)ncc2C(F)(F)F)c1 | 23.5 µM (active) |  |
| Nc1nc2[nH]cc(CCc3ccc(C(=O)N[C@@H](CCC(=O)O)C(=O)O)cc3)c2c(=O)[nH]1 | 2.09 µM (active) |  |
| COc1cc(F)c(F)c(Nc2ccc(I)cc2F)c1NS(=O)(=O)C1(C[C@H](O)CO)CC1 | 2.64 µM (active) |  |
| CC(C)(Sc1ccc(CCN(CCCCC2CCCCC2)C(=O)NC2CCCCC2)cc1)C(=O)O | 18.7 µM (active) |  |
| O=C(Nc1nc2ccccc2n1CCN1CCOCC1)c1cccc([N+](=O)[O-])c1 | 13.2 µM (active) |  |
| CCC(C)n1ncn(-c2ccc(N3CCN(c4ccc(OC[C@H]5CO[C@](Cn6cncn6)(c6ccc(Cl)cc6Cl)O5)cc4)CC3)cc2)c1=O (stereo not given in full) | 2.96 µM (active) |  |
| CC(=O)NC(C)c1ccc(Oc2ccc(OC(C)C)cc2)cc1 (stereo not given) | 16.6 µM (active) |  |
| CCc1ccc(CCOc2ccc(CC3SC(=O)NC3=O)cc2)nc1 (stereo not given) | 8.33 µM (active) |  |
